Each structure is given as a SMILES string. Out of some 360,000 compounds screened, about 1,800 (0.5%) were called active. The sample holds actives, similar compounds and a random draw of the others, so the mix is not that of the screen.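 How the source made its calls: active means interference check ratio from 0.5 to 1.5 plus GFP to RFP signal ratio inhibition reaching or exceeding a fixed threshold (cut at about 30% in these data, passing the limit was not always enough); inactive means the rest.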

This assay is described as follows: suppressors of acrylamide-induced Pgst-4::GFP reporter in worms, primary screen, SKN-1 inhibitor project, whole organism, uHTS, GFP/RFP fluorescence ratio, strain VP596 (AID 624304). The note with it: C. elegans VP596 Pgst-4::GFP/RFP ratio, 24 h, at 21.8 µM, active compounds read high.
With `COc1cccc(NC(=O)C2C(c3ccccc3)C2(Cl)Cl)c1` (stereo not drawn), the inhibition (as a rule, the change of the read-out against control, counted positive when it falls) was -10.4% (inactive).

As to `COc1cc(N2CCCC2)c(OC)cc1/C=C(/C#N)c1cccc(Br)c1`, the inhibition is 45.8% (active).

Regarding `Cc1ccc(OCCNC(=O)CNC(=O)c2ccc(C)c(C)c2)cc1`, the inhibition was 5.58% (inactive).

As for `Cc1c(C=O)c2ccccc2n1CC(=O)O`, the inhibition is -4.35% (inactive).

As to `OCC(CO)(CO)NCc1ccc(-c2ccccc2)cc1`, the inhibition was 5.37% (inactive).

In the case of `COC(=O)CCCC1=CC2=C(c3ccccc3)C(=O)C(C)(OC(=O)C3CCCC3)C(=O)C2=CN1c1ccc(OC)cc1` (stereo not drawn), the inhibition is -4% (inactive).

On to `COc1ccc(CNC(=O)c2ccc(Br)s2)cc1OC`, for which the inhibition is -0.0485% (inactive).

On to `CC1(C(=O)NS(=O)(=O)c2cccs2)CCN1C(=O)Cc1ccc(-c2ccccc2)cc1` (stereo not drawn), for which the inhibition was 35.1% (active).

Turning to `O=C(c1ccc(Cl)cc1)n1cnc2ccccc21`, the inhibition is 11.4% (inactive).

Consider `FC(F)(F)c1ccnc(Oc2ccc(C3=NCCS3)cc2)c1`, for which the inhibition was 44.7% (active).

As to `CC1CN(S(=O)(=O)c2ccc(C(=O)NN3CCN(C)CC3)cc2)CC(C)O1` (stereo not drawn), the inhibition was -5.41% (inactive).

For `Oc1ccc(N=Nc2nccs2)c(O)c1`, the inhibition is 40.3% (active).

In the case of `COc1cccc(NC(=O)C(Sc2nnnn2C)c2ccccc2)c1` (stereo not drawn), the inhibition is 17.4% (inactive).

As for `O=S(=O)(c1ccc(Sc2nnc3ccccn23)nc1)N1CCOCC1`, the inhibition was 10.2% (inactive).

For the molecule `CCOc1cc(C)ccc1OCc1nnc(SCC(=O)Nc2cccc(C(=O)O)c2)n1-c1ccccc1`, the inhibition is -9.28% (inactive).

For `O=C(OCC(=O)N1CCOCC1)c1ccc2ccccc2c1`, the inhibition is -11.5% (inactive).

As to `Cc1cc(N=Nc2ccc3ccccc3c2)ccc1O`, the inhibition was 44.4% (active).

Turning to `COC(=O)c1ccc(N(CC(=O)NC2CCCC2)C(=O)CNC(=O)c2ccco2)cc1`, the inhibition is 13.4% (inactive).

On to `O=C(NCc1cccnc1)c1nc(-c2cccs2)no1`, for which the inhibition is 7.29% (inactive).

Consider `Cc1cccc(C(=O)N[C@H](C(=O)NCc2cccs2)C(C)C)c1`, for which the inhibition is 1.58% (inactive).

As to `COC(=O)c1ccccc1N=NNc1ccc([N+](=O)[O-])cc1`, the inhibition was 20.6% (inactive).

Consider `CCCC1OC23CCCCC2C(C#N)(C#N)C1(C#N)C(=N)O3` (stereo not drawn), for which the inhibition was 39.2% (active).

For the molecule `O=C(/C=C/c1ccco1)NC(=S)N1CCCCC1`, the inhibition is 11.9% (inactive).

Turning to `COC(=O)[C@]1(Cc2ccccc2)N[C@H](CN(C)S(=O)(=O)c2ccc(OC(F)(F)F)cc2)[C@@H]2C(=O)N(C)C(=O)[C@@H]21`, the inhibition is 3.7% (inactive).

On to `CC1CCCC(C)N1C(=O)CSc1nnnn1C1CCCC1` (stereo not drawn), for which the inhibition was -2.05% (inactive).

Take `CCC(C)NC(=O)c1cc(Cl)ccc1OC` (stereo not drawn): the inhibition is 3.09% (inactive).

`O=C(C1CCCO1)N1CCN(C(=S)NC2CC2)CC1` (stereo not drawn): the inhibition is -7.31% (inactive).

In the case of `Cc1c(C(=O)NCCN2CCOCC2)sc2nc(-c3ccc(F)cc3)cn12`, the inhibition was 5.89% (inactive).

For the molecule `CC(c1cccnc1)N(CCN(C)C)C(=O)Nc1ccc(Cl)c(Cl)c1` (stereo not drawn), the inhibition was 0.83% (inactive).

On to `COc1ccc(-n2nc(C(=O)Nc3cc(OC)c(OC)c(OC)c3)c3ccccc3c2=O)c(OC)c1`, for which the inhibition was 6.93% (inactive).

Take `CC(Sc1nncn1C)C(=O)NCCC1=CCCCC1` (stereo not drawn): the inhibition is -8.96% (inactive).

On to `O=C(NC(=S)Nc1ccc(S(=O)(=O)Nc2ncccn2)cc1)c1cccc(Br)c1`, for which the inhibition was -6.45% (inactive).

Consider `CCCc1cc(=O)n2[nH]c(SCc3ccccc3)nc2n1`, for which the inhibition was 11.9% (inactive).

Turning to `NS(=O)(=O)c1cccc(NC(=O)COC(=O)/C=C/c2ccco2)c1`, the inhibition is 0.905% (inactive).

On to `Cn1c(CC(=O)Nc2ccc(F)cc2)nnc1SCC(=O)NC1CCCCC1`, for which the inhibition was 7.79% (inactive).

As for `CC(=O)Nc1ccc(NC(=O)CCN2C(=O)C3CC=CCC3C2=O)cc1` (stereo not drawn), the inhibition was -12.5% (inactive).

For `O=C(Nc1ccc(-n2cccn2)cc1)C1CCN(Cc2ccsc2)CC1`, the inhibition was -1.22% (inactive).

Turning to `COc1ccc(C(=O)NC(C)Cn2nc(C)cc2C)cc1OC1CCN(C(C)=O)CC1` (stereo not drawn), the inhibition is 8.35% (inactive).

For `OCc1nc(CO)n(Cc2ccccc2)n1`, the inhibition is -5.44% (inactive).

`COc1ccc(CC(NC(C)=O)C(=O)NC2CCN(C(=O)Nc3ccc(C#N)cc3)CC2)cc1OC` (stereo not drawn): the inhibition was 11.3% (inactive).

In the case of `CCn1c(SCC(=O)Nc2nc(C)cs2)nnc1C(C)NC(=O)c1ccccc1` (stereo not drawn), the inhibition was -5.72% (inactive).

Take `O=C(O)c1cccc(S(=O)(=O)N2CC=C(c3ccccc3)CC2)c1`: the inhibition was -4.6% (inactive).

Take `O=C(Nc1ccc(Cl)c(Cl)c1)N1CC=C(c2ccccc2)CC1`: the inhibition was 13.1% (inactive).

For the molecule `CN1CCN(c2ccccc2NC(=O)COc2ccc(C3CCCCC3)cc2)CC1`, the inhibition is -4.71% (inactive).

Consider `COC(=O)c1ccc2nc(-c3cccc(Br)c3)c(Cc3ccccc3C(F)(F)F)n2c1`, for which the inhibition is -9.35% (inactive).

On to `O=C(/C=C/c1ccco1)Nc1ccc(Oc2ccccc2)cc1`, for which the inhibition was 48.8% (active).

`N/C(=N\OC(=O)Nc1ccccc1)c1ccno1`: the inhibition is 11.3% (inactive).

Take `COc1ccc(N2C(=O)C(CC(=O)Nc3ccc(F)cc3)N(CCc3cccs3)C2=O)cc1` (stereo not drawn): the inhibition was -3.33% (inactive).

For the molecule `CCOc1ccc(-c2nnc(-c3ccco3)o2)cc1`, the inhibition is 58.1% (active).

`COc1cccc(OC)c1C(=O)Nc1ccc(Cc2ccncc2)cc1`: the inhibition was -3.1% (inactive).

As for `O=C(NC(=S)Nc1cccc2c(O)cccc12)c1cccc(Br)c1`, the inhibition is 41.4% (active).

Take `Cc1ccc(-c2nc3c(Cl)cc(C(F)(F)F)cn3c2Cc2cccc(Cl)c2)cc1`: the inhibition is 9.6% (inactive).

For the molecule `Cc1cccc(N2CCN(C(=O)c3cccc(S(=O)(=O)N4CCc5ccccc5C4)c3)CC2C)c1` (stereo not drawn), the inhibition was -16.8% (inactive).

Consider `CCCCOc1ccc(-c2nnc(-c3ccco3)o2)cc1`, for which the inhibition was 64.9% (active).

For the molecule `COc1ccc2nc(N3CCN(C(=O)c4ccc([N+](=O)[O-])o4)CC3)sc2c1`, the inhibition is 2.32% (inactive).

As to `CN(Cc1nc2ccccc2c(=O)[nH]1)Cc1cc(=O)oc2ccc3ccccc3c12`, the inhibition is 14.1% (inactive).

As to `Cc1nc2ncnn2c(C)c1CCC(=O)N1CCN(C(=O)c2ccco2)CC1`, the inhibition is -8.68% (inactive).

Turning to `Cc1nc2cc(NC(=O)CSc3nc4c(C)cccc4cc3C#N)ccc2s1`, the inhibition was -3.68% (inactive).

Regarding `CCCCC1=CC2=CC(=O)C(C)(OC(=O)CC)C(=O)C2=CN1CCCOC(C)C` (stereo not drawn), the inhibition was 19.4% (inactive).

On to `OC(c1nnc(-c2ccccc2)o1)c1cccs1` (stereo not drawn), for which the inhibition is -9.63% (inactive).

Turning to `Cc1c(NC(=S)Nc2ccccc2)c(=O)n(-c2ccccc2)n1C`, the inhibition was 13.7% (inactive).

Take `Cn1c(=NC(=O)c2ccco2)sc2cccc(F)c21`: the inhibition was 7.91% (inactive).

Turning to `CCOc1ccc(OCC)c(NC(=O)CN(C)S(=O)(=O)c2cccc3nsnc23)c1`, the inhibition is 27.2% (inactive).

As for `CN1CCN(S(=O)(=O)c2ccc(NC(=O)c3ccco3)cc2)CC1`, the inhibition was 13.7% (inactive).

`Cc1nnsc1C(=O)N/N=C/c1cccc(C(F)(F)F)c1`: the inhibition was 6.82% (inactive).

On to `C=C(C)c1cccc(C(C)(C)NC(=O)N2CCN(c3ncccn3)CC2)c1`, for which the inhibition was 36.7% (active).

With `CN1c2ccc(C=O)c3c(C=O)ccc(c23)N(C)C1(C)C`, the inhibition is 39.8% (active).

`CCCCSc1[nH]c(=O)c(C(=O)OCC)cc1C#N`: the inhibition was 48.3% (active).

Turning to `Cc1ccc(-n2ncc3c(=O)n(-c4ccc(C)c(C)c4)c(-c4ccco4)nc32)cc1`, the inhibition is 18.1% (inactive).

In the case of `COc1ccc(C(=O)NCc2ccc(C)cc2)cc1S(=O)(=O)N1CCCC1`, the inhibition is 0.996% (inactive).

Regarding `COc1cccc(CNc2nc(NCc3ccccc3OC)nc3ccsc23)c1`, the inhibition was 43.2% (active).

Consider `COC(=O)c1ccc(COC(=O)c2c(C)nn(Cc3ccccc3Cl)c2Cl)o1`, for which the inhibition was -0.292% (inactive).

Take `Fc1cccc(Cl)c1COc1ccc(-c2nnco2)cc1`: the inhibition is 23.1% (inactive).

On to `O=S(=O)(Cc1cc(Sc2ccccc2)nc(-c2ccccc2)n1)c1ccccc1`, for which the inhibition was 44.9% (active).

In the case of `O=C(Oc1ccc(-c2nc(-c3ccccn3)no2)cc1)c1ccccc1`, the inhibition was 26.9% (inactive).

Turning to `COc1cccc(CNC(=O)C2CCCN(c3ncnc4c3nc3n4CCCCC3)C2)c1` (stereo not drawn), the inhibition is 15.4% (inactive).

As for `CC(=O)N1CCN(c2ccccc2NC(=S)NC(=O)c2cc3ccccc3o2)CC1`, the inhibition was 6.86% (inactive).

Regarding `CCCc1cc(C(=O)Nc2ccc(Cl)cn2)cs1`, the inhibition was 35% (active).

As to `Cc1cc(C)cc(N(CC(=O)Nc2c(C)n(C)n(-c3ccccc3)c2=O)S(C)(=O)=O)c1`, the inhibition is -7.93% (inactive).

Regarding `Cc1nn(CC2CC2)c(=O)n1N(C)c1ncc(C(F)(F)F)cc1Cl`, the inhibition is 3.57% (inactive).

As for `CCC1CCCCN1C(=O)CSc1nc2c(c(=O)n(C)c(=O)n2C)n1C` (stereo not drawn), the inhibition is 10.5% (inactive).

`CC(CCc1ccccc1)NC(=O)COC(=O)c1ccc(F)cc1` (stereo not drawn): the inhibition was 3.96% (inactive).

Regarding `O=C(NCCC1=CCCCC1)c1ccc(Cl)c([N+](=O)[O-])c1`, the inhibition is 7.85% (inactive).

On to `Cc1c(C(=O)NCC(c2ccco2)N2CCCC2)oc2ccc(Cl)cc12` (stereo not drawn), for which the inhibition was 3.49% (inactive).

As for `CC(C)(C)C(=O)CSc1nc2ccccc2o1`, the inhibition is -6.68% (inactive).

In the case of `COc1ccc(C(=O)N/N=C(\C)CC(=O)Nc2ccc(Cl)cn2)cc1`, the inhibition is 3.73% (inactive).

As for `CCc1nc2c(OCC(=O)C(C)(C)C)cccn2c1N(C)C(=O)c1ccccc1F`, the inhibition is 15.8% (inactive).

For the molecule `Cn1nnnc1SCC(=O)Nc1cccc(S(=O)(=O)N2CCCCC2)c1`, the inhibition was 6.32% (inactive).

Turning to `Cc1cc(C)c2c(-n3cccc3)c(NC(=O)OCc3ccccc3)sc2n1`, the inhibition was 39.1% (active).

Turning to `O=C(O)/C(=C/c1cccnc1)NC(=O)c1ccccc1`, the inhibition is 0.0898% (inactive).

Regarding `COc1ccc2c(c1)c1ncn(Cc3ccccn3)c(=O)c1n2C`, the inhibition was -9.72% (inactive).

As for `CCC(=O)Nc1c(C)n[nH]c1C`, the inhibition is -5.42% (inactive).

Regarding `O=C(Nc1ccc(Oc2ccccc2)cc1)c1ccco1`, the inhibition is 38.8% (active).

For the molecule `Cc1ccc(NC(=O)NC(=O)CSc2nnc(-c3ccc(OC(F)F)cc3)n2N)c(C)c1`, the inhibition was 1.8% (inactive).

As to `O=C(Nc1cc(F)ccc1F)c1ccc2c(=O)n3c(nc2c1)CCC3`, the inhibition was -4.08% (inactive).

Take `CNc1cc(-c2c(OC)cccc2OC)ncn1`: the inhibition is 4.47% (inactive).

On to `c1ccc2c(c1)CCc1snnc1-2`, for which the inhibition was 11% (inactive).

Regarding `CN(C)/C=N/c1cc(=O)n(C)c(=O)n1CC1CC1`, the inhibition is 8.63% (inactive).

The record behind these values is PubChem BioAssay AID624304 (Sanford-Burnham Center for Chemical Genomics, 2012).
